Screens as filed in PubChem.
Sampled rows, rich in hits. Any-hit rate of the full collection: about 15%.
Gal4-VP16 FLuc: inhibits Gal4-VP16 luciferase reporter, ROR gamma counter-screen | AID 2546 | Potency, µM (top dose mostly 53.6 µM), most hits filed as inhibitors | Drosophila S2 Gal4-VP16 UAS-luciferase, luminescence, 20 h | 310,000 tested, 3.5% active;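 also: Gal4-VP16 expression switched on by copper sulfate through the metallothionein promoter; nearly all actives have a fitted effect of over 50% in size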
TDP1 cell CPT: growth inhibition of DT40 Tdp1-/-;hTDP1 cells with camptothecin (screen for TDP1 inhibitors). Potency, µM (titrated, usually from 46.2 µM), most hits filed as inhibitors. chicken DT40 Tdp1-/-;hTDP1 cells + 20 nM CPT, ATP luminescence, 48 h. 420,000 tested, 12% active; also: nearly all actives have a fitted effect of over 55% in size
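Cell growth measured by CellTiter-Glo luminescence after a minimum 48 h, 37 C compound exposure with 20 nM CPT in Tdp1-knockout DT40 cells stably expressing hTDP1, seeded 400/well; qHTS titration format.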
RORgamma inh: ROR gamma (mouse) transcription inhibition; P51450; Drosophila S2 Gal4-RORgamma UAS-luciferase reporter, 20 h; Potency, µM (series often up to 53.6 µM), usual class: inhibitors; 310,000 tested, 5.4% active; also: nearly all actives have a fitted effect of over 60% in size
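Drosophila S2 cells stably expressing Gal4-DBD/mouse RORγ fusion under metallothionein promoter plus UAS-luciferase; compound 1 h, then 700 uM CuSO4 induction for 20 h at ambient temperature; inhibition read as reduced luminescence.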
ELG1 repair inh: blocks ELG1-dependent DNA repair in HEK293T cells; 330,000 tested, 2.3% active; HEK293T ELG1-luciferase reporter, luminescence, 16 h; DNA damage induced by 5-fluorouridine; Potency, µM (series often up to 46.1 µM), actives largely listed as inhibitors; also: nearly all actives have a fitted effect of over 55% in size
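5-Fluorouridine DNA damage + compound/DMSO, 2,000 cells/well, 16 h, 37 °C/5% CO2. ONE-Glo, 30 min RT, luminescence. Readout = decrease in reporter signal.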
DT40 TDP1 no CPT: qHTS for Inhibitors of human tyrosyl-DNA phosphodiesterase 1 (TDP1): qHTS in cells in absence of CPT. Potency, µM (doses to about 46.2 µM), usual class: inhibitors. AID 686978, 2013. DT40 Tdp1-/- hTDP1 cells, no CPT, ATP luminescence, 48 h. 420,000 tested, 15% active; also: nearly all actives have a fitted effect of over 55% in size
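Cells were dispensed at 400 per well, compounds added by pin tool, plates incubated ≥48 hr at 37 °C, then CellTiter-Glo added for 30 min at room temperature before luminescence reading. Line: DT40 Tdp1-/- complemented with hTDP1; camptothecin omitted.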
12-LOX inh: blocks human arachidonate 12S-lipoxygenase | P18054 | purified 12hLO, xylenol orange hydroperoxide absorbance | Potency, µM (doses to about 108 µM), actives largely listed as inhibitors | 580,000 tested, 1.1% active | AID 1671190
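Hydroperoxide product was detected by ferrous iron/xylenol orange as the 573 to 405 nm absorbance ratio. Arachidonic acid at 40 uM (final) was turned over for 30 min at room temperature by 150 nM human 12hLO, pH 7.0 Hepes buffer, after 15 min compound preincubation.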
A number is an active result; 0 = inactive; ? = inconclusive; - = no result given; [ ] = dose if it differs, or a comment. Calls follow the shape of the dose curve; as a rule, active = well fitted curve in the direction sought with a large enough effect; inconclusive = small, poorly fitted or top-dose-only effect, or another doubt; inactive = no such curve, though single readings can be large; an effect the other way counts as inactive or inconclusive.

SMILES	Gal4-VP16 FLuc	TDP1 cell CPT	RORgamma inh	ELG1 repair inh	DT40 TDP1 no CPT	12-LOX inh
CCOc1ccc2c(c1)-c1c(ssc1=S)C(C)(C)N2C(=O)c1ccco1	0	5.2µM	0	?	2.9µM	?
CCCc1nc2ccccc2n2c(-c3ccc(C)cc3)c3c(=O)n(C)c(=O)n(C)c3c12	-	23µM	-	-	26µM	?
CN1CCN(C(c2ccc(F)cc2)c2nnnn2Cc2cccs2)CC1 (configuration not stated)	0	0	0	0	0	?
CC(=O)c1ccc(NCC2COc3ccccc3O2)c([N+](=O)[O-])c1 (configuration not stated)	0	?	?	?	13µM	0
CCN1C(=S)N[C@@H](c2cccs2)C(C(=O)OC)=C1C	20µM	?	3.98µM	0	0	0
CN(C)C(=O)c1ccc(CNc2nc3ccccc3o2)cc1	-	-	-	-	-	0
Fc1ccccc1NC(=S)NCc1ccccc1	?	0	?	0	?	0
OC(CC#CCN1CCN(CC#CCC(O)(c2ccccc2)c2ccccc2)CC1)(c1ccccc1)c1ccccc1	-	-	-	-	-	11.2µM
Cc1nc2ccccc2c2oc(C(=O)NCCCN3CC(C)CC(C)C3)cc12 (configuration not stated)	0	?	0	0	0	0
O=C(Cn1cc(SCc2cccc(F)c2)c2ccccc21)N1CCCC1	-	?	-	-	21µM	?
Cc1ncoc1C(=O)N1CCCCCCn2c(nnc2-c2ccc(F)cc2)CC1	-	-	-	-	-	0
OC1CCOC2(CCN(Cc3ccc[nH]3)CC2)C1 (configuration not stated)	-	-	-	-	-	0
COc1cccc(C(=S)N2CCCC2)c1OC	0.079µM	0	?	0	0	0
O=C(Oc1ccc(/C=N/Nc2nc(N3CCCCC3)nc(N3CCCCC3)n2)cc1)c1ccco1	0	?	0	0	16µM	0
O=C(NCCCc1ccccc1)c1cc2cc([N+](=O)[O-])ccc2oc1=O	-	-	-	-	-	0
CC(C)(C)NC(=S)NN	-	-	-	-	-	0
O=C(Nc1ccc(F)cc1)c1ccn2nccc2c1	-	-	-	-	-	0
COc1ccc(NC(=O)Cn2nc(C)c3nn(-c4ccc(Cl)cc4)c(C)c3c2=O)cc1	-	?	-	-	?	0
COC(=O)c1ccc(OCC(=O)NCCC2=CCCCC2)c(OC)c1	-	?	-	?	23µM	0
CCC(=O)N1CCN(c2ccc(Cl)cc2NC(=O)c2ccc([N+](=O)[O-])o2)CC1	0	18.4µM	?	0	?	0
Cn1cc(CCC(=O)N2CCC3(CC2)CC(c2ccccc2)C(=O)N3)cn1 (configuration not stated)	-	-	-	-	-	0
N#Cc1ccc(-c2ccc(OCC(=O)c3ccc4c(c3)OCCO4)cc2)cc1	-	-	-	-	-	0
O=C(NN1C(=O)/C(=C/c2ccc(O)c(O)c2)SC1=S)c1ccccc1	0	?	0	0	12µM	?
CC1CCN(Cc2ccc(CNc3ccc(C#N)cn3)cc2)CC1	-	-	-	-	-	0
CC(C)(C)C1CCc2c(sc(NC(=O)CSc3ncn[nH]3)c2C#N)C1 (configuration not stated)	11µM	?	?	?	?	?
COc1cccc(C(c2sc3nc(C)nn3c2O)N2CCc3ccccc3C2)c1 (configuration not stated)	0	?	0	0	?	32µM
O=C(COC(=O)c1ccccc1O)NCCC1=CCCCC1	0	0	0	?	18µM	0
